# According to paper PMC12136788:
# Where a chain is given by its changes, count along the chain named. Over roughly 5,800 sequences, “enrichment r” has its median near 0.54; the highest 2% begin near 16. The sample holds the highest values, similar sequences and a random draw of the others, so the mix is not that of the screen.
# B1: chr10:110135209:110135310:+|3pUTR|ENSG00000148700|msi1|total|mutant (ssRNA)
# RNA: GGGAGUUCUACAGUCCGACGAUCCUCUCUAUUGGAAGAUUUUUUUAAUGUUCUACAUCAUUUAUGUUGUAUUACAAUGUAUGCCGAAACCGUAACCUGUGAACUAUGCUUUUCCAUAACUUUUUAAAAAUAUAUAUAUCUAAACAACAGAGGAUUGAGCAUCA
# B2: chr18:3457781:3457936:+|CDS|ENSG00000177426|unk|total|mutant (ssRNA)
# RNA: GGGAGUUCUACAGUCCGACGAUCCAACACUCCUCCCCCUACUCCACCGGACCUCAACCAGGACUUCAGUGGAUUUCAGCUUCCCGUGGAUGUUGCACUCAAACGGGCUGCAGAGAUGGAGCUUCAGGCAAAACUUACAGCUUACAACAGAGGAUUGAGCAUCA
# B3: chr8:88032264:88032379:-|3pUTR|ENSG00000156103|unk|FALSE|bound_elsewhere (ssRNA)
# RNA: GGGAGUUCUACAGUCCGACGAUCACUCCUUAUAAUGUUGCGUCAUUAAAGGUCAAGGGGUCAUGCUAUUAAUCUCAUUGCUAUAGACCAUUAACAUGACUGAACUUUUCCACAAAGUACUUAUGUUUACAAUGCUAUAACCCUCAACAGAGGAUUGAGCAUCA
# B4: ENSG00000150457:stop:overlap|stop_codon|ENSG00000150457|stop_codon|NA|stop_codon (ssRNA)
# RNA: GGGAGUUCUACAGUCCGACGAUCCAGAUUUAGAAAGCUCUGAUCUGGUGGAUCAGACUGAAGGCUGCCAGCCUGUGUACGUGUAGAUGGGGGCCAGGCACCCCCACCACUCGCUGCCUCCCAGGUCAGGGUCCCGGAGCCGGUCAACAGAGGAUUGAGCAUCA
# B5: chr11:118657315:118658441:-|three_prime_utr|ENSG00000118094|control|control|control (ssRNA)
# RNA: GGGAGUUCUACAGUCCGACGAUCCCUCCCAGCCUGUCCUCAGAGCGAAGUGGAGGGCAGGGUCACGACCUGGAGGUCAUGGGUAGGGGCCUAGCUCCCUCCUGGAACCUUGAAUAGGGUGGAAAUCCUGCUCUGGAGGGAAGACAACAGAGGAUUGAGCAUCA
# B6: chr1:156742365:156742464:-|3pUTR|ENSG00000143321|msi1_unk|total|mutant (ssRNA)
# RNA: GGGAGUUCUACAGUCCGACGAUCAUUUCUGAGGUGCACUGGGAGGCUCCCCUUCUAUUUGGGGCUUGAUGACUUUCUUUUUGCCGCUGGGGCUUUGAUGUUCCUUCCAGUGUCAUUUCUCAUCCACAUACCCUGACCUGGCCCCAACAGAGGAUUGAGCAUCA
# B7: chr3:44647099:44647200:+|3pUTR|ENSG00000186448|msi1|total|mutant (ssRNA)
# RNA: GGGAGUUCUACAGUCCGACGAUCAUUUGUAUGUAAACUACAUAAAGAACUUUCCAAAUUUAACAGUAAUAAGUAAAUACAAUCCGAAAAUAAGCAAAAGACAGACAUUUCACUGAAGUACCGACCGCAAAUAAGCAAAUGAAACAACAGAGGAUUGAGCAUCA
# B8: chr19:34227675:34227687:+|3pUTR|ENSG00000257103|msi1_unk|total|mutant (ssRNA)
# RNA: GGGAGUUCUACAGUCCGACGAUCUUAAAACAUGAGCAUUAAAUAUAUUUGGAACCGCAGAAGGUUAAGUAAUUUCUUAUGUACCGUUAAACUAAAGCAGUACUUCAGUGGGACUUAACAAGUAUUUUUUCAUCACUGAAAGGUCAACAGAGGAUUGAGCAUCA
# B9: chr3:44647099:44647200:+|3pUTR|ENSG00000186448|msi1|FALSE|unique (ssRNA)
# RNA: B7 RNA with C83U, C84A, C120U, C121A, C124U, C125A
# B10: chr8:30843048:30843149:-|CDS|ENSG00000133863|unk|FALSE|unique (ssRNA)
# RNA: GGGAGUUCUACAGUCCGACGAUCGGAUACUAUAAUUGCUUCCAGAAAGUCAGAUCAUCCAAUAAACGAAGCAACAAUUAGCAUAGAAAAUUCUAAAUUUAACAGUAAUUUGCUUGCACACCCAGAUAUUUGUUGUAUUAGUGACAACAGAGGAUUGAGCAUCA
# B11: chrX:41141081:41141111:+|CDS|ENSG00000124486|msi1_unk|total|mutant (ssRNA)
# RNA: GGGAGUUCUACAGUCCGACGAUCCACUCUUCAUACAGUGAAAAAGUACUUUCUUCCAAUAACCGAAAUGGUUCCACAGUUUUCCGAAAACUUAACUGAUGAAGAACUGAAAAAAGAAGCAAAGAAUGAAGCCAAAAAUGAUGCCAACAGAGGAUUGAGCAUCA
# B12: chr8:30843048:30843149:-|CDS|ENSG00000133863|unk|total|mutant (ssRNA)
# RNA: B10 RNA with U78C, A79C, U83C, A84C, U138C, A139C
# B13: chr11:85958428:85958534:-|3pUTR|ENSG00000073921|unk|FALSE|unique (ssRNA)
# RNA: GGGAGUUCUACAGUCCGACGAUCAGAAACAAUAACUGAAAUUAACUUUUCUUUUUUUAAAAAAAAUUAUAUUCAGUUUGCAGUAGACAUUCCUUAAGUAUUUGUAUUUAUUUAUGAUUAUCAAUUUUACAUAACAUUAAUAUUCAACAGAGGAUUGAGCAUCA
# B14: chr12:125025615:125025697:+|3pUTR|ENSG00000184992|msi1_unk|FALSE|overlapping (ssRNA)
# RNA: GGGAGUUCUACAGUCCGACGAUCGGACACAUUCCCAGAAGAGCGGAAAGAUCAUUGACGUGGAACUACACACGAAGUGUAAUUAGUGGGGGAAAAAAUAUUUUUUAAACAAAGGAUAUAACCAUAUUUAGUUGUACAGUAAGACAACAGAGGAUUGAGCAUCA
# B15: ENSG00000067715:stop:overlap|stop_codon|ENSG00000067715|stop_codon|NA|stop_codon (ssRNA)
# RNA: GGGAGUUCUACAGUCCGACGAUCAGGAGAAGUUUAUGAAUGAGUUGCAUAAAAUUCCAUUUCAAAGGAAAGAGAGUACCAAUUAGACAAGGGAAGAAGAUGAGAGACUGCCUGAACAGCAUCACUUUUGUAAACUGAGAGUUCCAACAGAGGAUUGAGCAUCA
# B16: chr11:214995:215097:+|3pUTR|ENSG00000177963|unk|total|mutant (ssRNA)
# RNA: GGGAGUUCUACAGUCCGACGAUCCCUCCUUCCUACUGGUUCCGACUACACUUACAACAAGGAAAAUGCCCCUCGUGUGACCACCGAUUGAGAUUUAUACCACAUACCACACACCGCCACAGAAACAUCAUCUUGAAAUAAAGACAACAGAGGAUUGAGCAUCA
# B17: chr5:157162449:157163658:-|CDS|ENSG00000170613|control|control|control (ssRNA)
# RNA: GGGAGUUCUACAGUCCGACGAUCGGUCACAUCACAUGACAGAGAGGUAGAUAUCGUGGCUAAGAUGGUGGAGAAGCAAAACAUAGAGGCCAAAGUGGAGAAAGCCCAGGGUGGCCAGGAGCUGGAGAUGAUCAGUGGCACUAUCAACAGAGGAUUGAGCAUCA
# B18: chr1:234405902:234406099:-|CDS|ENSG00000059588|control|control|control (ssRNA)
# RNA: GGGAGUUCUACAGUCCGACGAUCCCUUAUAGUUGUGCUGCAGUGGUGUUUCAAUCACAAUUUUAGUGUUCGACUGUAUGCUUUAGUUGCUCUUAAGAAACUCUGGACUGUGUGUAAAGUGUUAAGUGUUGAAGAAUUUGAUGCCAACAGAGGAUUGAGCAUCA
# B19: chr6:136278143:136278257:-|CDS|ENSG00000029363|unk|total|mutant (ssRNA)
# RNA: GGGAGUUCUACAGUCCGACGAUCACAUCCGGUGAUAUUUGGCCUGGCCUUUCAGCUUAUGAUAACCGUCCCCGAUCACCCCACCGUCCUUCACCUAUUGCUACACCACCCCGUCAGAGUUCAUCUUGCUCUGAUGCUCCCAUGCAACAGAGGAUUGAGCAUCA
# B20: chr1:15430058:15430159:+|3pUTR|ENSG00000142634|msi1|FALSE|unique (ssRNA)
# RNA: GGGAGUUCUACAGUCCGACGAUCCCUGGAAGCUACGCGGACUUGCAGAGGUUUUAUUUUUUGGCCUUAGAAUCUGCAGAAAUUAGGAGGCACCGAGCCCAGCGCAGCAGCCUCGGACCCGGAUUGCGUUUGCCUUAGCGGAUACAACAGAGGAUUGAGCAUCA
# B21: ENSG00000070961:be:win_4001|3pUTR|ENSG00000070961|bound_else_gene|NA|bound_elsewhere_windowed (ssRNA)
# RNA: GGGAGUUCUACAGUCCGACGAUCAGUAAAACUGGGCAAGACAAAGAGCCCUGGAUCGUUGAAUUGAUAGUUUAAUUUCUGCUGUUGGCUGUUAAUAAUUUGGAUUAUUUAUGUUUAUAAAUGAUACAGAUCUGUUUACAAGGUCAACAGAGGAUUGAGCAUCA
# B22: ENSG00000005810:stop:overlap|stop_codon|ENSG00000005810|stop_codon|NA|stop_codon (ssRNA)
# RNA: GGGAGUUCUACAGUCCGACGAUCCACCCACUGGGGAAGAGUUUGCUCUGGGAUGUGGAGUGUGCAGAAAUGCCCACACUUUUUAGAACACGCAGAUCCUUUGUCUACAGAGAGAAAAAUUGCCUUCAUCCCCCAAGAGGAUGCCAACAGAGGAUUGAGCAUCA
# Target: MSI1 full-length (mouse, UniProt Q61474 1-362)
# Sequence (Q61474 whole entry): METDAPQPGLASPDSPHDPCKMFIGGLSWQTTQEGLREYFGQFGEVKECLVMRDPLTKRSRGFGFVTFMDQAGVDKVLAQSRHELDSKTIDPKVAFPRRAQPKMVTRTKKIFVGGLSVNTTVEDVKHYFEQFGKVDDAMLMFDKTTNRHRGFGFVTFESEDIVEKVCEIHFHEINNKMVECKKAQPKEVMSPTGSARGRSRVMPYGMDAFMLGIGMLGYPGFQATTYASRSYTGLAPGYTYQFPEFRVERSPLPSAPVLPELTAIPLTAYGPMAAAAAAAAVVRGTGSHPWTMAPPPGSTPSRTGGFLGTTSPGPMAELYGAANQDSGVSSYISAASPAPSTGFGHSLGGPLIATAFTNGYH
# Test: nsRBNS (natural sequence RNA bind-n-seq); RBNS binding buffer (assumed for nsRBNS): 25 mM Tris pH 7.5, 150 mM KCl, 3 mM MgCl2, 0.01% Triton X-100, 500 ug/ml BSA, 20 U/ml SUPERase-In, 4 C; UNK is unkempt and MSI1 is Musashi-1; names of the RNAs are library labels; protein concentration not given here; high values mean tight binding
row,Binder,binding signal [enrichment R]
1,B1,7.3
2,B2,0.52
3,B3,0.72
4,B4,0.418
5,B5,0.327
6,B6,0.353
7,B7,19.7
8,B8,1.31
9,B9,129
10,B10,29.7
11,B11,0.267
12,B12,1.28
13,B13,4.67
14,B14,3.62
15,B15,0.457
16,B16,0.839
17,B17,0.709
18,B18,0.964
19,B19,0.739
20,B20,0.989
21,B21,0.47
22,B22,0.439
